# Screens from PubChem.
# MEKK3 PB1 HTS: MEKK3-MEK5 PB1 interaction, increase or decrease | Q99759 | bead-based flow cytometry, Alexa488-MEK5 binding to MEKK3; actives lie on both sides; 0 = blocked by unlabeled MEK5, 100 = vehicle | binding response (% of control), % at 10 µM | actives 1.4% (n = 290,000) | AID 1529;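 active = binding response more than 3 SD above or below the average of its plate-row segment, actives on both sides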;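 also: Alexa488 bead fluorescence after subtracting the streptavidin-only scavenger bead signal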
# Target sequence (Q99759 whole entry, looked up): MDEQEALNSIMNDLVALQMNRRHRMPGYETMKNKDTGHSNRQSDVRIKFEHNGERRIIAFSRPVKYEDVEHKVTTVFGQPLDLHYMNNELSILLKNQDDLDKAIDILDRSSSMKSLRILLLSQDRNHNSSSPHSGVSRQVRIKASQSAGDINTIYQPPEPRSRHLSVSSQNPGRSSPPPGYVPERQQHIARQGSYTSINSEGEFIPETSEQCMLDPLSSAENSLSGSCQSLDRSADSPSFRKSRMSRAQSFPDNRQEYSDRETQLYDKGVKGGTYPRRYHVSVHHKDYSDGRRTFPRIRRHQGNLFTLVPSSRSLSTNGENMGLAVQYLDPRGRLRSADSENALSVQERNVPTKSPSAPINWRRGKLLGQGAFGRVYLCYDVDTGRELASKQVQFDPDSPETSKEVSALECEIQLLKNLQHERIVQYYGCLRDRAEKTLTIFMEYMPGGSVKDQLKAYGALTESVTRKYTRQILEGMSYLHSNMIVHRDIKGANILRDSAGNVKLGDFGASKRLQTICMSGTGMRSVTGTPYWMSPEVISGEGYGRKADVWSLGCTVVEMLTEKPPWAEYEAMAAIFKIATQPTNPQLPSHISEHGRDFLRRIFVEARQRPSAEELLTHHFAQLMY
# MEKK2mut PB1 HTS: signal of MEK5 binding to mutant human MEKK2 PB1 domain. bead flow cytometry, Alexa488-MEK5 binding to MEKK2 mutant. percent response, % at 10 µM. actives 0.35% (n = 290,000); in the data active = percent response above about 24%, passing the limit was not always enough
# CHT allo act: allosteric activators of human choline transporter CHT; Q9GZV3; CHT-expressing cells, membrane potential dye, choline EC20; hits give high values; LV-AA mutant CHT in HEK293 cells; B-score at 10 µM; actives 0.49% (n = 310,000); AID 488977;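 active = initial fluorescence not abnormally high and integrated response B-score, plate-corrected, over 3 SD above library mean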
# MEKK2 WT-MEK5: raises or lowers MEK5 binding to wildtype human MEKK2 PB1 domain | actives 1.1% (n = 290,000) | Q9Y2U5 | AID 1531 | bead flow cytometry, Alexa488-MEK5 binding to MEKK2 WT; actives lie on both sides | binding response (% of control), % at 10 µM; in the data active = binding response below about 67% or above about 130%
# CHT block: inhibitors of human choline transporter CHT | CHT-expressing cells, membrane potential dye, choline response; hits give low values | actives 0.86% (n = 310,000) | Q9GZV3 | B-score at 10 µM;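 active = B-score over 3 SD under the library average, and starting fluorescence ratio not unusually high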;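 also: choline stimulus applied at its EC90 after an EC20 pre-addition; B-score computed on integrated fluorescence ratio after choline addition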
# Mot1-301 SUMO: inhibitors of SUMOylation pathway: yeast Mot1-301 growth rescue; actives 1% (n = 320,000); S. cerevisiae Mot1-301 growth rescue, ATP luminescence, 38.5C; percent above DMSO median, 100 means doubled; growth rescue, % at 18.8 µM;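 active = every valid replicate shows activation above 250% relative to neutral control wells; inactive = the rest, any valid replicate at or below 250%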;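 also: OY570 slx delta 5 strain wells were the positive control but not used for scaling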
# CHT activ conf: human CHT activation, confirmatory screen; shares compounds with CHT allo act; CHT-expressing cells, membrane potential dye fluorescence (FDSS); % of choline EC20–EC90 response window; HEK293 expressing CHT LV-AA mutant; choline added at its EC20; activation, % at 10 µM; actives 91% (n = 2,500); AID 504833;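 active = primary screen active, with duplicate mean activation above negative control mean plus 3 SD, cut at about 11% in these data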
# HEK293 MP dye: counter-screen for CHT activators: effect in parental HEK293 cells | ratio readout change at 10 µM, hits read low | membrane potential dye fluorescence (FDSS); measured after EC20 choline addition | actives 62% (n = 2,500) | shares compounds with CHT allo act;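 active = duplicate-averaged ratio beyond 3 SD from buffer wells, up or down, though filed actives are nearly all decreases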
# Starred values were filed as active, the others as inactive; i = inactive; . = no result given. Hits are enriched below; roughly 4.1% of the tested compounds scored in any of these assays.
SMILES,MEKK3 PB1 HTS,MEKK2mut PB1 HTS,CHT allo act,MEKK2 WT-MEK5,CHT block,Mot1-301 SUMO,CHT activ conf,HEK293 MP dye
N#Cc1c(NCCN)nc(-c2ccco2)c2c1CCCC2,106,13,i,125,i,3,39*,-73*
c1ccc2c(C3CCO3)cccc2c1 (configuration not stated),.,.,.,.,.,-2,.,.
COc1ccc(CCC(=O)OCC(=O)Nc2ccccc2OC(F)F)cc1OC,100,-8,i,97,i,18,.,.
COc1ccc(Cl)cc1C(Nc1cccnc1)c1ccc2cccnc2c1O (configuration not stated),98,-1,i,101,i,56,19*,i
COc1cccc(N(C(=O)c2cccs2)c2nc3ccccc3s2)c1,105,1,i,94,i,27,.,.
